HT1080 IDH1KD tx = qHTS for induction of synthetic lethality in tumor cells producing 2HG: qHTS for the HT-1080-IDH1KD cell line; HT-1080 IDH1 knockdown viability, ATP luminescence, 48 h; hit rate 2% among 360,000; AID 686971, 2013; Potency, µM (top dose mostly 46.1 µM), inactives show at the highest dose activity, negative = toxicity, actives largely listed as cytotoxic;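 also: 0% = DMSO wells and -100% = cell-free medium wells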
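Viability of IDH1-knockdown HT-1080 fibrosarcoma cells was assessed by CellTiter-Glo after 48 h at 37 °C with titrated compound; concentration-effect curves were classified by fit quality and response size.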
KB-V1 MDR tox = qHTS assay for MDR1-selective chemotherapeutics: Primary screen using the drug-selected MDR subline cells KB-V1; hit rate 3.4% among 400,000; KB-V1 MDR cells viability, CellTiter-Glo, 72 h; Potency, µM (doses to about 46.1 µM), most hits filed as cytotoxic; AID 1347076, 2019; also: % is scaled to controls: 0 for no effect and ±100 for the full control effect; nearly all actives have a fitted effect of over 60% in size
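KB-V1 MDR subline cells in DMEM (phenol-red free, 10% FBS) exposed to compounds in qHTS concentration series for 72 h at 37 degrees C. Viability read by CellTiter-Glo luminescence; concentration-effect curves fitted after normalization and correction.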
ATXN2 expr inh = Primary qHTS for Inhibitors of ATXN expression. HEK-293 ATXN2-luciferase reporter, luminescence, 24 h. Potency, µM (doses to about 57 µM), without a hit: top-dose activity change, negative = inhibition, actives largely listed as inhibitors. hit rate 0.72% among 360,000; also: % is scaled to controls: 0 for no effect and ±100 for the full control effect; nearly all actives have a fitted effect of over 55% in size
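ATXN2-luciferase reporter cells (luciferase flanked by upstream and downstream ATXN2 gene portions) were treated 24 h at 37 °C with compounds at up to 57 uM. SteadyGlo luminescence gave expression; GF-AFC fluorescence gave viability.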
KB-3-1 tox = qHTS assay for MDR1-selective chemotherapeutics: Primary screen using the parental adenocarcinoma cell KB-3-1 | KB-3-1 viability, CellTiter-Glo ATP luminescence, 72 h | Potency, µM (series often up to 46.1 µM), actives largely listed as cytotoxic | hit rate 1.4% among 400,000 | AID 1347075, 2019; also: % is scaled to controls: 0 for no effect and ±100 for the full control effect; nearly all actives have a fitted effect of over 60% in size
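Multi-concentration cytotoxicity screen in KB-3-1 cells grown in DMEM lacking phenol red with 10% FBS. After 72 h at 37 °C with compound, ATP-dependent luminescence was recorded.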
HT1080-NT tox = qHTS for induction of synthetic lethality in tumor cells producing 2HG: qHTS for the HT-1080-NT fibrosarcoma cell line | hit rate 1.6% among 360,000 | AID 686970, 2013 | HT-1080-NT fibrosarcoma viability, CellTiter-Glo ATP luminescence, 48 h | Potency, µM (series often up to 46.1 µM), for inactives: at the highest dose activity, negative = less viability, usual class: cytotoxic;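 also: NT is the 2HG producing partner of a matched IDH1 knockdown line; 0% = DMSO-treated cells and -100% = media-only wells without cells; nearly all actives have a fitted effect of over 55% in size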
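Read-out is CellTiter-Glo luminescence after 10 minutes at room temperature, following 48 hours' compound treatment of HT-1080-NT cells (750 cells/well, RPMI, 5% FBS, 37 degrees C).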
S2 tox = Viability Counterscreen for Primary qHTS for Inhibitors of ATXN expression; S2 cells (HEK-293 line with an ATXN2-luciferase reporter) viability, CellTiter-Fluor protease fluorescence, 24 h; Potency, µM (doses to about 56.7 µM), usual class: cytotoxic; hit rate 0.49% among 400,000; also: nearly all actives have a fitted effect of over 40% in size
* hit, by the source's call; [ ] = dose if it differs, or a comment. Hits are enriched below; roughly 6.2% of the tested compounds scored in any of these assays. Calls follow the shape of the dose curve; as a rule, active = well fitted curve in the direction sought with a large enough effect; inconclusive = small, poorly fitted or top-dose-only effect, or another doubt; inactive = no such curve, though single readings can be large; an effect the other way counts as inactive or inconclusive. Potency is read from the fitted curve at half-maximal effect.

For Cc1cc(C)cc(-n2c(=O)[nH]c3ccccc3c2=O)c1 the results were KB-V1 MDR tox inactive, ATXN2 expr inh -2%, KB-3-1 tox inactive and S2 tox inconclusive.
`CCOc1ccc(-c2cc(C)[n+](CCO)c(-c3ccc(OCC)cc3)c2)cc1` gave HT1080 IDH1KD tx inconclusive, KB-V1 MDR tox inactive, ATXN2 expr inh 21%[11.3 µM], KB-3-1 tox inactive, HT1080-NT tox inconclusive and S2 tox inactive.
Screening Cc1ccc(-n2nc(C)c3c2NC(=O)CSC3c2ccc(O)cc2)cc1Cl (stereo not drawn) returned KB-V1 MDR tox inactive, ATXN2 expr inh 0%, KB-3-1 tox 23µM* and S2 tox inconclusive.
For Cc1cc(NC(=O)c2cccn(Cc3cccc([N+](=O)[O-])c3)c2=O)no1 the results were KB-V1 MDR tox inactive, ATXN2 expr inh 2%, KB-3-1 tox inactive and S2 tox inactive.
Screening O=C(c1cccc2ccccc12)C1CCCN(Cc2ccon2)C1 (stereo not drawn) returned HT1080 IDH1KD tx -9%, KB-V1 MDR tox inactive, ATXN2 expr inh -20%, KB-3-1 tox inactive, HT1080-NT tox -9% and S2 tox inactive.
`Cc1ccccc1-c1nc(CS(=O)CC(=O)N2CCC3(CC2)OCCO3)c(C)o1` (stereo not drawn) gave HT1080 IDH1KD tx 16%, KB-V1 MDR tox 13µM*, ATXN2 expr inh -2%, KB-3-1 tox inactive, HT1080-NT tox 1% and S2 tox inactive.
Screening C=CC[C@]1(O)CC[C@H]2[C@@H]3CCC4=CC(=O)CCC4=C3C=C[C@@]21C returned ATXN2 expr inh 1% and S2 tox inactive.
Screening O=C1CN=C(c2cccs2)c2c(sc3c2CCCC3)N1 returned HT1080 IDH1KD tx 10µM*, KB-V1 MDR tox inconclusive, ATXN2 expr inh inconclusive, KB-3-1 tox inconclusive, HT1080-NT tox 11µM* and S2 tox inactive.
CCCCCCC(=O)c1c(O)n(-c2ccc(OC)cc2)c(=O)[nH]c1=O (tested in a mixture with another compound) was read as HT1080 IDH1KD tx -7%, KB-V1 MDR tox 8.2µM*, KB-3-1 tox inactive, HT1080-NT tox -18% and S2 tox inactive.
C#CC1(O)CCC2C3CCC4=CC(=O)CCC4=C3C=CC21C (stereo not drawn) was read as HT1080 IDH1KD tx inconclusive, KB-V1 MDR tox 2.6µM*, ATXN2 expr inh 11%, KB-3-1 tox 2.3µM*, HT1080-NT tox inconclusive and S2 tox inactive.
`CCC(C(=O)Nc1ccccc1F)N1C(=O)CN=C(c2ccccc2)c2ccccc21` (stereo not drawn) gave KB-V1 MDR tox inconclusive, ATXN2 expr inh -30%, KB-3-1 tox inconclusive and S2 tox inconclusive.
`Cc1oc(-c2ccc(Cl)cc2)nc1CN1C(=O)CN=C(c2ccccc2)c2cc(Cl)ccc21` gave KB-V1 MDR tox inactive, ATXN2 expr inh 10%, KB-3-1 tox inactive and S2 tox inactive.
Screening CN1CCC(OC(=O)C2c3ccccc3Oc3ccccc32)CC1 returned HT1080 IDH1KD tx -3%, KB-V1 MDR tox inactive, ATXN2 expr inh -7%, KB-3-1 tox inactive, HT1080-NT tox -21% and S2 tox inactive.
`CN(C)c1ccc(C(=O)N/N=C/C23CC[C@@H](O)CC2(O)CC[C@@H]2[C@@H]3CCC3(C)C(C4=CC(=O)OC4)CCC23O)cc1` (stereo partly drawn) gave HT1080 IDH1KD tx 10µM*, KB-V1 MDR tox inconclusive, KB-3-1 tox 6.5µM*, HT1080-NT tox inconclusive and S2 tox inconclusive.
COc1ccc(OCC(=O)Nc2ccc(Cl)cc2C(=O)c2ccccc2)cc1 was read as HT1080 IDH1KD tx 1%, KB-V1 MDR tox inactive, ATXN2 expr inh -8%, KB-3-1 tox inactive, HT1080-NT tox 10% and S2 tox inactive.

Source: PubChem BioAssay
